Screens: PubChem BioAssay, National Center for Advancing Translational Sciences (NCATS)
Hits are enriched below; roughly 12% of the tested compounds scored in any of these assays.
Pf growth 96h: Primary qHTS for delayed death inhibitors of the malarial parasite plastid, 96 hour incubation. P. falciparum luciferase reporter growth, 96 h. Potency, µM (top dose mostly 28.7 µM), without a hit: at the top dose activity change, negative = inhibition, actives largely listed as inhibitors. actives 6.9% (n = 320,000). AID 504834, 2011; note: % is set by controls: 0 for no effect and ±100 for the full control effect
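P. falciparum expressing integrated firefly luciferase, in erythrocytes at 2% hematocrit, 0.05% parasitemia, incubated with compounds 96 h at 37 C, 5% CO2. Growth inhibition read as loss of luminescence; two-generation exposure targets delayed-death apicoplast inhibitors.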
AmpC inh detg: qHTS Inhibitors of AmpC Beta-Lactamase (assay with detergent); actives 0.041% (n = 370,000); AmpC hydrolysis of nitrocefin, absorbance 480 nm, 0.01% Triton; P00811; Potency, µM (series often up to 114 µM), without a hit: at the top dose activity change, negative = inhibition, usual class: inhibitors;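 note: 0% = no-compound wells and -100% = no-enzyme wells; nearly all actives have a fitted effect of over 25% in size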
Target sequence (P00811 whole entry, looked up): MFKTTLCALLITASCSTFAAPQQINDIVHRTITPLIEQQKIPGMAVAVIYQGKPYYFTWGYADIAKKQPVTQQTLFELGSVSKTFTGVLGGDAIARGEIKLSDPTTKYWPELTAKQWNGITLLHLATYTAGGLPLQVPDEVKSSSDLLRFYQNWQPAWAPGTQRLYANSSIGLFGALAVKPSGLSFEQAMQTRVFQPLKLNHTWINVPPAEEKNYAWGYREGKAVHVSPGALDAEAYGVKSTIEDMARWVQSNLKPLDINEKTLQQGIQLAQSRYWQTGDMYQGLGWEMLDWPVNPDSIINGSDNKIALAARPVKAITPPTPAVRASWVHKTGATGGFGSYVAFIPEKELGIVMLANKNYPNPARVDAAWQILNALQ
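AmpC (5.3 nM in the dispensed reagent) in 20 mM phosphate pH 7.0 with 0.01% (detergent screen) or 0.0001% Triton X-100 was preincubated with compounds for 15 min at room temperature. Nitrocefin was then added from an 800 uM solution, and hydrolysis was followed at 480 nm.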
SARS PLP yeast: qHTS of Yeast-based Assay for SARS-CoV PLP; S. cerevisiae expressing SARS-CoV PLpro, growth rescue; Potency, µM (series often up to 32.9 µM), inactives show at the top dose activity, positive = growth rescue, hits mostly activators; actives 0.19% (n = 330,000); AID 485353, 2010; calls by dose curve; note: 0% is about no effect; nearly all actives have a fitted effect of over 55% in size
Pf growth 48h: Primary qHTS for delayed death inhibitors of the malarial parasite plastid, 48 hour incubation; Potency, µM (doses to about 28.7 µM), without a hit: at the highest dose activity change, negative = inhibition, usual class: inhibitors; AID 504832, 2011; P. falciparum luciferase growth in erythrocytes, 48 h; actives 5.9% (n = 310,000); note: % is set by controls: 0 for no effect and ±100 for the full control effect
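Firefly luciferase activity from engineered P. falciparum reports growth; inhibitors lower the luminescent signal. Cultures contained 2% hematocrit erythrocytes at 0.1% final parasitemia.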
AmpC no deterg: qHTS Inhibitors of AmpC Beta-Lactamase (assay without detergent); P00811; AmpC nitrocefin hydrolysis, absorbance 480 nm, 0.0001% Triton; Potency, µM (highest dose often 57.1 µM), for the others: top-dose activity change, negative = inhibition, hits mostly inhibitors; actives 0.52% (n = 330,000); AID 485341, 2010;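 note: plate controls were no compound for no effect and no enzyme for full effect; nearly all actives have a fitted effect of over 20% in size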
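AmpC (5.3 nM in the dispensed reagent) in 20 mM phosphate pH 7.0 with 0.01% (detergent screen) or 0.0001% Triton X-100 was preincubated with compounds for 15 min at room temperature. Nitrocefin was then added from an 800 uM solution, and hydrolysis was followed at 480 nm.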
Sm TGR block: qHTS Assay for the Inhibitors of Schistosoma Mansoni Peroxiredoxins; Schistosoma mansoni thioredoxin glutathione reductase (TGR), Q962Y6; purified TGR, DTNB reduction, TNB absorbance 405 nm; Potency, µM (series often up to 114 µM), inactives show at the top dose activity change, negative = inhibition, hits mostly inhibitors; actives 3% (n = 360,000); note: % is set by controls: 0 for no effect and ±100 for the full control effect; nearly all actives have a fitted effect of over 60% in size
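First, TGR (20 nM dispensed) and NADPH were mixed with compound. Second, a 15 min room-temperature incubation followed. Third, further NADPH and then DTNB were added to start the reaction. Finally, TNB absorbance was monitored kinetically.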
An asterisk follows results filed as active; ? = inconclusive; . = no result given; [ ] = remark or other dose. Unless noted, calls come from the whole dose curve; as a rule, active = well fitted curve in the direction sought with a large enough effect; inconclusive = small, poorly fitted or top-dose-only effect, or another doubt; inactive = no such curve, though single readings can be large; an effect the other way counts as inactive or inconclusive. Potency is the fitted concentration of half-maximal effect.

SMILES	Pf growth 96h	AmpC inh detg	SARS PLP yeast	Pf growth 48h	AmpC no deterg	Sm TGR block
COc1ccc(-c2nc(Cn3c(SCc4cccc(F)c4)nc4ccncc43)c(C)o2)cc1OC	-13.3%	-7.7%	1.4%	11.7µM*	140.5%	?
CCOc1ccccc1NC(=O)c1cn(C2CCCC2)c(=O)c2c1c1ccccc1n2C	.	6.8%	.	.	.	-2.5%
CCc1c(C)nc2cc(-c3ccc(OC)c(OC)c3)nn2c1N1CCC(C)CC1	44.4%	0.7%	-2.3%	7.38µM*	-6.4%	9.8%
COc1ccc(Cl)cc1NC(=O)C(C)OC(=O)c1ccc(NS(=O)(=O)c2ccc3[nH]c(=O)[nH]c3c2)cc1 (stereo not given)	?	-8.7%	5.8%	-12.2%	3.55µM*	0.5%
CC(C)c1ccc2[nH]c(O)c(N=NC(=O)c3cccc(S(=O)(=O)N4CCCCC4)c3)c2c1	9.28µM*	-2.7%	-15.2%	?	6.31µM*	-6.4%
Cc1nc2nc(CNC(=O)OC(C)(C)C)nn2c(C)c1CCC(=O)NCc1ccc(F)cc1	.	9.9%	.	.	.	4.1%
CCn1c(C(c2ccccc2)c2ccccc2)n[nH]c1=S	?	?	1.6%	.	-30.8%	-17.5%
COCCN(C(=O)Cc1cccs1)C(C(=O)NCc1ccc(OC)cc1)c1ccc(OC)cc1 (stereo not given)	?	-10.3%	-0.4%	13.1µM*	?	-3.6%
CC(=O)c1ccc(S(=O)(=O)N(C)CCCC(=O)N2CCN(c3ncccn3)CC2)cc1	11.7µM*	?	-4.9%	?	29.0%	-6.9%
CCOC(=O)/C=C/C(=O)OCC(=O)Nc1cccc(Br)c1	22.4%	0.3%	-29.8%	21.2%	-20.7%	17.8µM*
Cc1ccc(NC(=O)c2ccc(S(=O)(=O)N3CCOCC3)cc2)cc1	-17.0%	-2.2%	1.7%	-18.2%	3.1%	2.2%
COC(=O)c1cc(NC(=O)CN2CCc3cc4c(cc3C2)OCCCO4)cc(C(=O)OC)c1	9.28µM*	-8.0%	-13.0%	-6.0%	-12.8%	-2.7%
O=C(OC(C(=O)NCc1ccc2c(c1)OCO2)c1ccc(Cl)cc1)c1ccco1 (stereo not given)	-18.8%	?	-3.7%	20.6%	-27.4%	-23.9%
CCC(=O)N1CCN(c2ccc(Cl)cc2NC(=O)c2ccc(N3CCCC3)c([N+](=O)[O-])c2)CC1	1.85µM*	?	4.4%	?	-10.6%	-22.7%
CC(=O)N1CCN(c2ccc(NC(=O)c3ccc(Cl)cc3)cc2)CC1	?	-12.7%	0.9%	-3.8%	-12.4%	-1.5%
CC1(C)[C@@H](O)CC[C@]2(C)C3C(O)C=C4[C@H]5C[C@@](C)(C(=O)O)CC[C@]5(C)CC[C@]4(C)[C@]3(C)CC[C@@H]12 (stereo not given in full)	4.6%	-0.1%	-7.4%	43.6%	-24.9%	-6.0%
Cc1ccc(C(=O)Nc2cc(C(F)(F)F)ccc2N2CCCCC2)cc1[N+](=O)[O-]	18.9%	1.0%	4.3%	13.1µM*	?	-2.9%
COc1ccccc1NC(=O)CSc1ccc(-c2sc(C)nc2C)nn1	.	5.4%	.	.	.	3.3%
Cc1ccc(OCC(=O)Nc2ccc3nc(SCC(=O)N(C)c4ccccc4)sc3c2)cc1	.	11.5%	.	.	.	3.2%
CCOC(=O)C1(Cc2ccccc2C(F)(F)F)CCN(C2CCC2)CC1	?	6.6%	-0.5%	?	23.0%	0.0%
O=C(O)CSc1nc2sc3c(c2c(=O)n1-c1ccccc1)CCC3	2.5%	-3.2%	2.3%	4.5%	-21.0%	-26.8%
Cc1cccc(Cc2c(C)nc3nc(SCc4cccc(F)c4)nn3c2C)c1	.	-7.6%	.	.	.	-0.2%
COC(=O)c1cc(NC(=O)c2cccc(C(F)(F)F)c2)c(=O)oc1C/C=N/OCc1cccc(Cl)c1Cl	?	-7.9%	-5.2%	.	7.94µM*	2.0%
COC(=O)[C@]1(CC(C)C)N[C@H](c2ccc(-c3ccc(F)cc3)cc2)[C@@H]2C(=O)N(C)C(=O)[C@@H]21	6.57µM*	-1.3%	-2.4%	3.29µM*	179.8%	?
CCN(Cc1ccccc1)S(=O)(=O)c1cn(C)cn1	?	-0.5%	0.4%	-5.4%	1.1%	4.7%
SMILES	Pf growth 96h	AmpC inh detg	SARS PLP yeast	Pf growth 48h	AmpC no deterg	Sm TGR block
COc1cc(/C=C/C(=O)OCC(=O)Nc2ccc(S(=O)(=O)N3CCCC3)cc2)ccc1O	9.28µM*	-3.5%	9.9%	?	-51.7%	?
CCCN1CCN(CCCNC(=O)Cn2c(-c3cccs3)cc3cc(Cl)ccc32)CC1	.	13.5%	.	.	.	-3.8%
CCOC(=O)C(=CNc1cc(Cl)c(-c2ccco2)c(Cl)c1)C(=O)OCC	-110.3%	-2.9%	-1.4%	11.7µM*	-2.3%	-33.4%
CCN1CCN(c2ccc(S(=O)(=O)N3CCOCC3)cc2NC(=O)COc2ccc(F)cc2Cl)CC1	4.65µM*	3.2%	20.4%	?	100.8%	-9.1%
CCN(CC)CC(=O)N1c2ccccc2CCc2ccc(NC(=O)c3cc(OC)c(OC)c(OC)c3)cc21	9.28µM*	4.6%	0.1%	11.7µM*	172.9%	-24.2%
Cc1occc1-c1nnc(SCC(=O)NCc2cccs2)n1CC1CCCO1 (stereo not given)	5.22µM*	1.4%	4.9%	?	7.2%	-4.1%
CCCCn1c(=O)c2oc3ccccc3c2n(Cc2cccc(C)c2)c1=O	.	0.1%	.	.	.	1.2%
COc1cc(C(=S)N2CCCC2)ccc1OS(=O)(=O)c1ccc(NC(C)=O)cc1	126.2%	5.8%	0.0%	2.08µM*	25.5%	-1.8%
CC1=C(C(N)=O)C(c2ccc(C)o2)C(C(N)=O)=C(C)N1	21.4%	0.3%	-2.3%	18.2%	-10.1%	44.7µM*
Cc1cc(S(=O)(=O)Nc2cc3c(cc2N2CCOCC2)n(C)c(=O)n3C)ccc1F	.	-1.1%	.	.	.	-7.0%
COc1ccc(-c2ccc(-c3nnc(-c4cc(OC)ccc4OC)o3)cc2)cc1	-19.3%	?	-4.2%	10.2%	-11.0%	0.0%
O=C(CNC1CCCCCC1)Nc1ccc(S(=O)(=O)NC2CC2)cc1	?	-0.1%	4.4%	-25.8%	0.159µM*	-5.6%
CCn1c(SCc2ccc(F)cc2)nc2ccccc2c1=O	-6.5%	-0.6%	-6.4%	-28.8%	-0.8%	8.2%
O=C(/C=C/c1ccc(-c2cccc([N+](=O)[O-])c2)o1)N1CCOCC1	54.9%	2.9%	-1.4%	97.1%	30.7%	39.8µM*
CCCn1c2ccccc2c2cnn(CC(=O)NCCCN(Cc3ccccc3)C(C)C)c(=O)c21	.	13.6%	.	.	.	4.9%
COCCCNC(=S)NC(=O)c1ccc(C)cc1	2.8%	-5.2%	13.0%	197.1%	-9.1%	-25.7%
COc1ccccc1NC(=O)C1=C(C)Nc2ncnn2C1c1cccn1C (stereo not given)	.	7.6%	.	.	.	-1.1%
CCOc1cc(N2CCOCC2)c(OCC)cc1NCC(=O)N1CCN(Cc2ccccc2)CC1	5.86µM*	-8.1%	1.1%	?	123.8%	0.1%
